Compound activity deposited in PubChem BioAssay by Paczesny and Yang Labs, IUPUI and University of Michigan.
ST2 inh – blocks human ST2 binding to IL-33 | AlphaLISA ST2-Fc/biotin-IL-33 interaction, 1 h | inhibition, % for hits at 17 µM | 2.3% of 78,000 active | Q01638; in the data active means inhibition above about 30%
Target sequence (Q01638 whole entry, looked up): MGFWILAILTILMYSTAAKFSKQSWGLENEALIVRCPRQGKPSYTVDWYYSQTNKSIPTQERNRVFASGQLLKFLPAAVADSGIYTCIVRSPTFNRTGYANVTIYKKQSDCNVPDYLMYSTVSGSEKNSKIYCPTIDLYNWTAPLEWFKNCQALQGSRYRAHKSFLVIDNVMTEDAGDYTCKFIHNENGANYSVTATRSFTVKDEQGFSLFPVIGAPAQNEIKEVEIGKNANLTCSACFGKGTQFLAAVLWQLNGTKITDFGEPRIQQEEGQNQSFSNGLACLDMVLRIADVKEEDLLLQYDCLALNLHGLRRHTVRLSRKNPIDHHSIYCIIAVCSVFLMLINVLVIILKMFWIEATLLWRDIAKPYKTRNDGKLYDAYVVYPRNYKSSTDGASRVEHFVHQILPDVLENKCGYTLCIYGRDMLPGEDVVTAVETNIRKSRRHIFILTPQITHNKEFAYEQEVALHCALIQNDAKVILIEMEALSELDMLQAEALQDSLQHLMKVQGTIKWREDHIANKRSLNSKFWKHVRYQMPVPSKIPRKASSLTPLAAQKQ
The depositor's hits bear a star; i = inactive; ! = a repeat was not active. Only a selection was taken, and hits are over-represented in it overall.

SMILES	ST2 inh
CN=C1S/C(=C\c2cn(CC(=O)O)c3ccccc23)C(=O)N1C	i
CCCCNC(=O)Cn1cnc2sc(C)c(S(=O)(=O)N3CC(C)CC(C)C3)c2c1=O (stereo not given)	i
Cn1c(=O)[nH]c(=O)c2c1nc(CN1CCOCC1)n2CCN1CCOCC1	i
O=C(c1ccc([N+](=O)[O-])cc1Cl)N(Cc1ccccc1)Cc1ccccc1	38%*
OC1(C#CC(O)(c2ccccc2)c2ccccc2)CCCC1	i
COc1cc(C=Nc2c(C)n(C)n(-c3ccccc3)c2=O)c([N+](=O)[O-])cc1OC	i
CC(=O)N(O)CCCC1NC(=O)CNC(=O)CNC(=O)CNC(=O)C(CCCN(O)C(C)=O)NC(=O)C(CCCN(O)C(C)=O)NC1=O (stereo not given)	i
CCn1c(C(C)NC(=O)C(C)(C)C)nc2ccccc21 (stereo not given)	i
CCN(CCNS(C)(=O)=O)c1ccc(N)c(C)c1	35%*
Cc1csc(NC(=O)CCc2c(C)nc3cc(-c4ccccc4)nn3c2C)n1	i
COc1ccc(CNCCC2(c3ccc(F)cc3)CCOC(C)(C)C2)cc1OC (stereo not given)	i
CC(=O)Nc1ccc(NC(=O)NC2(c3ccccc3)CC2)cc1	i
CCCCOc1ccc(/C=c2\sc3nc(-c4cccs4)nn3c2=O)cc1OC	i
CCS(=O)(=O)NCc1nc2cccnc2n1Cc1cccc(C)c1	i
CCCOc1ccc(-c2nc3s/c(=C\c4ccco4)c(=O)n3n2)cc1	i
Cc1cc(NC(=O)CS(=O)(=O)c2cn(Cc3ccccc3Cl)c3ccccc23)no1	i
Cc1ccc(C2Nc3ccccc3NC3=C2C(=O)CCC3)o1 (stereo not given)	32%*
Cc1cc(Nc2ccc(O)cc2)c2cc(Cl)ccc2n1	i
CCOC(=O)C1(CCOC)CCN(Cc2ccc(N(C)c3ccccc3)cc2)CC1	i
COc1nc(Nc2c(C)cccc2C)nc(OC)n1	i
Cc1ccc(Cl)cc1N1C(=O)c2c(C)nc3ccccc3c2C1=O	31%*
CCn1c(C(=O)O)c(CC(=O)N2CCN(c3ccccc3)CC2)c2ccccc21	i
Cc1ccc(NC(=O)c2ccc([N+](=O)[O-])cc2)cc1F	i
COc1ccc(NC(=O)C(Cc2ccccc2)N2C(=O)c3ccccc3C2=O)cc1 (stereo not given)	i
CC[C@H]1CN(C(=O)c2cccnc2N2CCOCC2)CC[C@@]1(C)O	i
SMILES	ST2 inh
O=C(CCCn1cncn1)N1CCCC(CO)(Cc2cccc(Cl)c2)C1 (stereo not given)	i
COC(=O)c1c(NC(=O)c2sc3ccccc3c2Cl)sc2c1CCN(C)C2	37%*
O=C1S/C(=C\c2ccc(O)cc2)C(=O)N1c1ccc(O)cc1	i
COc1ccc(/C=C/C(=O)N2CCCC(c3nc(SCc4cccnc4)ncc3C)C2)cc1OC (stereo not given)	i
Cc1ccc(-c2ccc(C(=O)N3CCC(CCC(=O)NC4CC4)CC3)cc2)o1	i
COc1ccccc1Nc1cc(C(F)(F)F)nc2c(OC)ccc(OC)c12	39%*
COc1ccc(/C=C2\N=C(c3ccc(C)c([N+](=O)[O-])c3)OC2=O)cc1	i
Cc1oc2ccc(OC(=O)C(C)C)cc2c1C(=O)OC(C)C	i
Cc1ccc(C2=N/C(=C\C(Br)=C\c3ccccc3)C(=O)O2)cc1[N+](=O)[O-]	i
Cc1nnc(C)c2c(C)n(C(C)c3ccccc3)c(C)c12 (stereo not given)	47%*
Cc1ccc(S(=O)(=O)NC(C)C(c2cccs2)N2CCN(c3ccccc3F)CC2)cc1 (stereo not given)	i
O=C1c2ccccc2C(=O)C1c1ccccn1	i
O=[N+]([O-])c1cccc2c1NC(c1cccc(Cl)c1Cl)C1CC=CC21 (stereo not given)	39%*
O=[N+]([O-])c1cc(Cl)ccc1NCCNCCO	i
CCCCN(CC)C(=O)Cn1c(=O)n(-c2ccccc2)c(=O)c2sccc21	i
COc1ccccc1NC(=O)C1c2cc(OC)c(OC)cc2C(=O)N(C)C1c1cccs1 (stereo not given)	i
Cc1ccc(-c2[nH]c3ccccc3c2C(C[N+](=O)[O-])c2ccco2)cc1 (stereo not given)	i
O=C(Nc1ccc(Br)cc1)c1cccc(S(=O)(=O)Nc2ccccn2)c1	42%*
O=C(Nc1ccccc1)c1cc(S(=O)(=O)Nc2ccc(F)cc2)cs1	i
Cc1c(Cl)cccc1NS(=O)(=O)c1ccccc1[N+](=O)[O-]	i
C=CCOc1c(Cl)cc(C(=O)NCc2cnc(C)cn2)cc1Cl	i
COc1ccc(C)cc1N(CC(=O)N1CCN(c2ccccc2F)CC1)S(C)(=O)=O	i
Cc1noc([C@@H]2C[C@H](NC(=O)c3ccc(F)cc3)CN2C)n1	40%*
O=C1C=C(/C=C/c2ccccc2)C[C@H](c2ccccc2)[C@H]1n1nnc([N+](=O)[O-])n1	58%*
NC(=O)c1cccc(CC2CCN(C(=O)CCn3ccccc3=O)C2)c1 (stereo not given)	i
SMILES	ST2 inh
CCn1c(=O)ccc2cc(OC)ccc21	31%*
COc1ccc(-n2c(CCN)n[nH]c2=O)cc1OC	i
O=C(O)c1ccccc1NCc1cccc2ccccc12	i
O[C@H]1[C@H](NCc2ccc(OC(F)(F)F)cc2)[C@H]2CO[C@H](O2)[C@@H]1N1CCOCC1	64%*
Cc1ccccc1N1CCN(Cc2cccs2)CC1	i
COc1ccc(OC)c(N2CC(O)=C(c3nc4ccccc4c(=O)[nH]3)C2=N)c1	i
Cc1ccc2c(c1)c1c(n2CCC#N)C(=O)CCC1	i
Cc1nnc([C@H]2CCN(Cc3ccc(C(=O)O)cc3)C2)o1	i
CCOC(=O)c1nn(Cc2ccccc2)c2c1CN(Cc1ccc(Sc3nncn3C)o1)CC2	i
CC(=O)c1ccc(C(=O)Nc2ccc(N3CCOCC3)cc2)cc1	i
CC1CCC(NC(=O)c2ccc3c(c2)N(Cc2ccc(F)cc2)C(=O)CS3=O)CC1 (stereo not given)	i
CCOC(=O)C(C)(C)Sc1nc2c(c(=O)n1-c1ccc(Br)cc1)SCC2	i
COc1cc([N+](=O)[O-])ccc1NC(=O)COc1ccc(Br)cc1C	i
CCOc1ccc(/C=C2\N=C(c3cccc(I)c3)OC2=O)cc1	i
Cc1ccc(S(=O)(=O)N2CCCC2)cc1	i
Cc1ccc(O)c(Nc2cc(C)nc3ncnn23)c1	i
c1cnc(N2CCCN(Cc3cc4n(n3)CCCNC4)CC2)nc1	i
COC(=O)C[C@@H]1CCNC[C@@H]1CC1=NCCc2ccc(C)cc21	i
O=C(c1ccc([N+](=O)[O-])cc1)N(c1ccccn1)c1ccccn1	i
Cc1cc(-c2cc(NC3CCNCC3)nc3[nH]ccc23)c(=O)[nH]c1C	38%*
CN(CC1CCCN(CCc2cccc(C(F)(F)F)c2)C1)C(=O)CN1CCCC1=O (stereo not given)	i
CC(=O)Nc1ccc(N=Cc2nc(-c3ccc(Cl)cc3)oc2O)cc1	33%*
